Dicer processing: inhibitors of Dicer pre-microRNA processing, primary screen, biochemical, cat-ELCCA, chemiluminescence | Endoribonuclease Dicer (Homo sapiens), Q9UPY3 | cat-ELCCA pre-miR-21 Dicer processing; hits give high values | z-score at 25 µM | 6% of 47,000 active; in the data active means z-score above about 3, passing the limit was not always enough;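 further: higher signal means more uncleaved substrate so more Dicer inhibition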
Large screens that a line does not name were inactive. Many of the other results were omitted from the sample, so hits are more common in it than they were.

CCCOC(=O)C1C2C=CC3(CN(Cc4ccccc4)C(=O)C13)O2 (configuration not stated)	none
Cc1ccc(C2Nc3ccccc3NC3=C2C(=O)CC(c2cccs2)C3)cc1 (configuration not stated)	Dicer processing 3.24
Cc1nn(C)c2[nH]c3c(c(=O)c12)CSC3	none
CN(/N=C/c1ccc(O)cc1O)c1ncc(Cl)cc1C(F)(F)F	Dicer processing 12
Cc1ccc(F)cc1NC(=O)Nc1cc(C(C)(C)C)nn1C	Dicer processing 4.02
Cc1sc2ncn(CC(=O)NCC(=O)O)c(=O)c2c1C	none
COC(=O)COc1ccc2c(c1)C(=O)c1cc(OCC(=O)OC)ccc1-2	none
S=c1[nH]nc(Nc2ccc(I)cc2)s1	none
CCn1c2ccccc2c2cc(C3C(C(=O)OCCOC)=C(C)NC4=C3C(=O)CCC4)ccc21 (configuration not stated)	Dicer processing 3.6
CN(C)/C=C(\C#N)C(=O)Nc1ccc(F)c(F)c1F	none
COC(=O)C1=C(C)NC2=C(C(=O)CC(C)(C)C2)C1c1ccc(OCc2ccccc2)c(OC)c1 (configuration not stated)	none
CSc1cccc(-n2c(C(C)(C)C)cs/c2=N/c2ccccn2)c1	none
CCSCCOC(=O)C1=C(C)NC2=C(C(=O)CC(c3ccc(OC)cc3)C2)C1c1cccc(O)c1 (configuration not stated)	none
CCOC(=O)C1=C(c2ccccc2)Nc2ncnn2C1c1ccc(F)cc1 (configuration not stated)	none
O=C(/C=C/Sc1nc2ccccc2s1)c1ccc(Cl)cc1	none
CC1(C)Cc2c(c(N3CCOCC3)nc3sc4c(=O)n(-c5ccccn5)cnc4c23)CO1	none
O=C1c2cccc3cccc(c23)C(=O)N1c1ccc(Cl)cc1	Dicer processing 6.03
O=C(O)CN1C(=O)Nc2ccc(Br)cc2C1c1ccccc1 (configuration not stated)	none
Cc1cccc(Oc2ccc(N)cn2)c1C	none
CN1C(=O)C2(/C(=C(/O)c3ccccc3)C(=O)C(=O)N2CCN2CCOCC2)c2ccccc21 (configuration not stated)	Dicer processing 5.4
CC(C)=NNC(=S)Nc1ccc(Cl)cc1	Dicer processing 5.98
CC(C)c1ccc2c(c1)CCC1C(C)(CNC(=O)NC(C)(C)C)CCCC21C (configuration not stated)	none
O=C(O)c1cc(Cl)ccc1S(=O)c1ccccc1CO (configuration not stated)	none
Cc1c(C(=O)O)cc(C(C)(C)C)n1CCSCc1c(F)cccc1Cl	none
NC(=O)CSc1nnc2n(Cc3ccccc3)c(=O)c3c(n12)-c1ccccc1CC31CCCCC1	none
Cc1onc(-c2ccccc2Cl)c1NC(=O)Nc1cccc(Cl)c1Cl	none
Cc1ccccc1Cn1c(-c2cncs2)nc2ccccc21	none
CCN(CC)c1ccc(CNc2nc3ccccc3n2C(C)C)cc1	none
C#Cc1cccc(NC(=O)CC(C)S(=O)(=O)c2ccc(Cl)cc2)c1 (configuration not stated)	none
O=S(=O)(/N=C/c1ccccc1O)c1ccc(N=Cc2ccccc2O)cc1	none
COc1cc(C2NC(=O)c3c(sc4c3CCCC4)N2)cc(Br)c1OC (configuration not stated)	Dicer processing 4.14
Cc1nc(C(F)(F)F)nc(Sc2n[nH]c(-c3cccs3)n2)c1C	none
CCOc1nc(C)ccc1-c1noc(-c2ccc(C)cc2)n1	none
COc1ccc(Br)cc1CN1CCN(Cc2ccncc2)CC1	none
O=C(/C=C1\OC(=O)c2ccccc21)Oc1cccc(C(F)(F)F)c1	none
CC(=O)Oc1ccc(C2C(C(=O)OCC(C)C)=C(C)NC3=C2C(=O)CC(c2ccccc2)C3)cc1 (configuration not stated)	Dicer processing 7
Cn1cc(Br)c(-c2cccc(N3C(=O)CC(C)(C)CC3=O)c2)n1	none
CCCSc1ncccc1C(=O)Nc1c(C)noc1C	none
CCCN1CCCC(NC(=S)Nc2ccc(Br)cc2C)C1 (configuration not stated)	none
CC1=C(C(=O)OCCOC(C)C)C(c2coc3ccccc3c2=O)C2=C(CC(C)(C)CC2=O)N1 (configuration not stated)	none
CC1CCC(C(C)C)C(NCc2ccccc2)C1 (configuration not stated)	none
COc1ccc(CN2C(=O)c3oc4ccc(C)cc4c(=O)c3C2c2ccc(O)cc2)cc1 (configuration not stated)	none
Cc1cc(Nc2ccc(F)cc2F)nc(N)n1	none
COc1ccc(-c2noc(-c3cc(C)cc(C)c3)n2)cc1	none
COc1ccc(OC)c(Sc2ccc(C(F)(F)F)cc2[N+](=O)[O-])c1	Dicer processing 7.8
COc1cccc(C(=O)OCC(=O)c2ccc(Br)cc2)c1	Dicer processing 5.9
COc1cccc(-c2nc(-c3ccc(Cl)cc3)no2)c1	Dicer processing 3
O=C(CC(SCc1ccco1)c1cccs1)c1ccc(Cl)cc1 (configuration not stated)	none
Clc1ccc(Sc2cccc(Cl)c2Cn2cccc2)cc1	none
OC1=CONN1c1cccc2ncccc12	Dicer processing 3.2
COc1cccc(C(Nc2ccccn2)c2ccc3ccc(C)nc3c2O)c1OC (configuration not stated)	none
Cc1cc(NC(=S)NC(C)(C)C)ccc1Br	none
Cc1ccc2nc(C)cc(NCCO)c2c1	none
CCOc1ccc(C2/C(=C(\O)c3ccc(C)cc3)C(=O)C(=O)N2CCCOC)cc1 (configuration not stated)	none
CCOC(=O)c1c[nH]c2ccc(Cl)cc2c1=O	none
COc1ccc(OC)c(Nc2nc3nonc3nc2Nc2ccc(F)cc2)c1	Dicer processing 4.07
O=C1C=C(NC2Cc3ccccc3C2)CC(c2ccc(F)cc2)C1 (configuration not stated)	none
CCCCCSc1nncc(=O)[nH]1	Dicer processing 4.2
CCOC(=O)c1c(NC(=O)Nc2ccc(Cl)cc2)sc2c1CCC(C)C2 (configuration not stated)	none
NC(CCc1nc2ccccc2[nH]1)C(=O)O (configuration not stated)	none
CCOC(=O)c1sc(NC(C)=O)nc1C	Dicer processing 4.3
CSc1nnc(-c2ccc(Br)cc2)o1	none
COc1ccc(S(=O)(=O)N2CCN(S(=O)(=O)c3ccc4ccccc4c3)CC2)cc1	none
Cc1c(C#N)c(Sc2ccccc2NC(=O)c2ccc(Cl)cc2)nc2ccccc12	none
CC1=CCC2C(=O)N(c3ccc(C(=O)O)cc3)C(=O)C2C1 (configuration not stated)	none
CCCCN1C(=O)C(O)(CC(=O)c2c(C)n[nH]c2C)c2cc(Br)ccc21 (configuration not stated)	none
COc1ccccc1NC(=S)NCC(C)(C)C(=O)O	none
Cc1nc(N2C(=O)c3oc4ccccc4c(=O)c3C2c2cccc(Br)c2)sc1C (configuration not stated)	none
Cc1ccccc1NC(=O)Nc1cc(-c2ccccc2)nn1C	none
Clc1ccc2nc(NC3=NCN(Cc4ccccc4)CN3)oc2c1	none
Clc1nc(NCCN2CCOCC2)nc(Nc2ccc3c(c2)OCO3)n1	none
CC1=CC(C)(C)N(C(=O)Nc2ccccc2)c2c(C)cc(C)cc21	none
Cc1ccc(C(=O)Nc2cnc3c(C)cccn3c2=O)cc1	none
COc1ccccc1Nc1n[nH]c(=S)s1	none
COc1ccccc1NS(=O)(=O)c1cccc(S(=O)(=O)c2ccc(Br)cc2)c1	none
Oc1ccc(Cl)cc1-c1csnn1	none
CC(C)OC(=O)c1nnn(-c2nonc2N)c1CN1CCCCC1	none
COc1cc(/C=N/NC(=S)NC2CC3C=CC2C3)ccc1C (configuration not stated)	none
O=C(Nc1ccc(Br)cc1)c1ccc([N+](=O)[O-])s1	none
Clc1ccccc1-c1cc2ccccc2[nH]1	Dicer processing 3.96
COc1ccccc1C1Nc2ccccc2NC2=C1C(=O)CC(c1cccs1)C2 (configuration not stated)	none
CCN1C(=O)C2(/C(=C(/O)c3ccc(Cl)cc3)C(=O)C(=O)N2CCN2CCOCC2)c2ccccc21 (configuration not stated)	none
Cc1[nH]c2ccccc2c(=O)c1CN(C)C	none
Cc1nc2ccccn2c1-c1ccnc(SCC(=O)Nc2ccc(F)cc2)n1	none
COCCOC(=O)c1c(C)oc2ccc(OC(=O)c3ccc(OC)cc3)cc12	none
FC(F)(F)c1cc(Oc2ccccc2)ncc1-c1ncc(-c2ccc(Cl)cc2)o1	none
